# According to PubChem BioAssay (EPA / NIEHS):
# The source made the active and inactive calls. The calls were made as follows: active = hit-call score of the fitted dose curve at least 0.9, where 1 is the maximum; inactive = score below 0.9.
# Read-out: Ezrin (EZR), EZR (gene 7430)
# Test: LTEA_HepaRG_EZR: Life Technologies and Expression Analysis (LTEA) Assay for Ezrin (EZR) using HepaRG (AID 2283491)
# Conditions: mRNA level, 48 h; actives raise or lower the signal
# Protocol: It is a marker of Cellular remodeling.Data from the assay component LTEA_HepaRG_EZR was analyzed into 1 endpoint. This assay endpoint, LTEA_HepaRG_EZR, was analyzed with bidirectional fitting relative to DMSO as the negative control and baseline of activity. Using a type of inducible reporter, measures of mRNA induction for gain or loss-of-signal activity can be used to understand regulation of transcription factor activity. To generalize the intended target to other relatable targets, this assay endpoint is annotated to the membrane protein intended target family, where the subfamily is Cellular remodeling.
# A total of 1060 chemcials from the ToxCast library were tested in eight-point concentration-response experiments. Cell culture and cytotoxicity assays were conducted at Thermo Fisher Scientific's Custom Services facility (Madison, WI). A single lot of human HepaRG cells (Thermo Fisher Scientific, Frederick, MD) was used for the cell culture experiments. 96-well format collagen type I coated plates of human HepaRG cells were prepared using established methods. Briefly, cryopreserved HepaRG cells were thawed, plated at a density of approximately 100,000 cells/well in HepaRG Thaw, Plate, and General Purpose media (HPRG770, Thermo Fisher Scientific), and incubated for 48 hours. 0.5% DMSO was selected as vehicle control to balance the requisite need of DMSO in HepaRG cultures to maintain differentiation (for example, baseline metabolism, proportions of hepatocytes vs. cholangiocytes), while enabling further hepatic receptor pathway activation (for example, PXR and CAR) in response to chemical exposure. 48 hours after plating, the culture medium was replaced with HepaRG Serum-Free Incudtion Media. Cells were exposed to each test chemical in duplicate and maintained in CO2 incubators for another 48 hours. Chemical plates were thawed to room temperature and 200x concentrations of treatment groups were prepared. 8-point conentration-reponse curves were made with the highest exposure at 100 uM, followed by half-log dilutions, all in 0.5% DMSO. Each test plate contained variouse controls, induction positive controls (1mM phenobarbital), cytotoxicity positive controls ([…] aflatoxin B1), vehicle controls (0.5% DMSO), and total lysis controls (0.5% DMSO). Cell morphology images were taken using an Essen IncuCyte FLR automated microscope, with six 96-well plates imaged in about 24 minutes. Images were captured and exported and JPEG files. Spent culture media was transfered to black-well plates for the LDH assay, and remaining media was sorted at -80 C for later use. Cells were treated with RLT buffer and frozen until shipped for gene expression analysis. Total RNA was isolated from the cell suspension in 75 uL of Buffer RLT (Qiagen, Germantown, MD 20874) by Quintiles/Expression Analysis (Durham, NC) using a custom isolation procedure. Total RNA from each plate well was transferred to a preamplification plate. Fluidigm's 96.96 Dynamic ArrayTM (Fluidigm, Amsterdam, the Netherlands) technology was used for gene expression analyses by quantitative reverse transcription polymerase chain reaction (qRT-PCR, performed by Quintiles/Expression Analysis, Durham, NC)89. Standard TaqManTM Assays (Applied Biosystems/ThermoFisher Scientific, Foster City, CA) were used to assess the expression of 93 genes selected based on their selectivity and sensitivity to important hepatic receptors known to be modulated by environmental chemicals; importance in human hepatocyte functionality; and hepatotoxicity. Three "housekeeping" endogenous control genes were also included and used for normalization: actin beta (ACTB), Glyceraldehyde 3 phosphate dehydrogenase (GAPDH) and RNA Polymerase II Subunit A (POLR2A). qRT-PCR was conducted according to the manufacturer's protocol.
SMILES,outcome,AC50
Nc1c(Cl)c(F)nc(OCC(=O)O)c1Cl,inactive,–
CCN(CC)c1nc(C)cc(OP(=S)(OC)OC)n1,inactive,–
CC(C)(C)C(=O)C(Oc1ccc(Cl)cc1)n1cncn1 (stereo not given),inactive,–
CC(C)N1C(=O)N(c2ccccc2)CSC1=NC(C)(C)C,–,50 µM (active)
O=P(O)(O)CCCl,inactive,–
O=C1C2CC=CCC2C(=O)N1SC(Cl)(Cl)Cl (stereo not given),inactive,–
CC(C)NC(=O)N1CC(=O)N(c2cc(Cl)cc(Cl)c2)C1=O,inactive,–
CCOP(=S)(OCC)Oc1nc(Cl)n(C(C)C)n1,inactive,–
Cc1cnc(C2=NC(C)(C(C)C)C(=O)N2)c(C(=O)O)c1 (stereo not given),inactive,–
CCCC(=NOCC)C1=C(O)CC(CC(C)SCC)CC1=O (stereo not given),inactive,–
COCC(C)N(C(=O)CCl)c1c(C)csc1C (stereo not given),inactive,–
N#CN=C1SCCN1Cc1ccc(Cl)nc1,inactive,–
COc1ccc(-c2ccccc2)cc1NNC(=O)OC(C)C,inactive,–
CCCCOCN(C(=O)CCl)c1c(CC)cccc1CC,inactive,–
CCNP(=S)(OC)O/C(C)=C/C(=O)OC(C)C (stereo not given),inactive,–
CN/C(=N\[N+](=O)[O-])NCc1cnc(Cl)s1,inactive,–
O=C(O)c1c(Cl)ccc2cc(Cl)cnc12,inactive,–
CCCCC(C#N)(Cn1cncn1)c1ccc(Cl)cc1 (stereo not given),inactive,–
Cc1ccc(N=CN(C)C=Nc2ccc(C)cc2C)c(C)c1,inactive,–
CCC(C)n1c(=O)[nH]c(C)c(Br)c1=O (stereo not given),inactive,–

SMILES,outcome,AC50
COc1cc(OC)nc(NC(=O)NS(=O)(=O)c2ncccc2OCC(F)(F)F)n1,–,0.239 µM (active)
CC(C)Nc1nc(Cl)nc(NC(C)C)n1,inactive,–
CC(C)Oc1cccc(NC(=O)c2ccccc2C(F)(F)F)c1,inactive,–
CCOc1nc(C(Cl)(Cl)Cl)ns1,inactive,–
CCCN(CC)CC1COC2(CCC(C(C)(C)C)CC2)O1 (stereo not given),inactive,–
CC(C)C1(C)N=C(c2ncccc2C(=O)O)NC1=O (stereo not given),inactive,–
Cc1cc(C)nc(Nc2ccccc2)n1,inactive,–
CNC(=O)Oc1cccc2ccccc12,inactive,–
CCOC(=O)C(C)OC(=O)c1cc(Oc2ccc(C(F)(F)F)cc2Cl)ccc1[N+](=O)[O-] (stereo not given),inactive,–
O=C(Nc1ccccc1-c1ccc(Cl)cc1)c1cccnc1Cl,inactive,–
Clc1cccc(C(Cl)(Cl)Cl)n1,inactive,–
CN=C=S,inactive,–
COc1cc(Cl)c(OC)cc1Cl,inactive,–
N#Cc1c[nH]cc1-c1cccc2c1OC(F)(F)O2,inactive,–
Nc1c(Cl)c(Cl)nc(C(=O)O)c1Cl,inactive,–
COC(=O)NS(=O)(=O)c1ccc(N)cc1,inactive,–
COP(=S)(OC)Oc1ccc([N+](=O)[O-])c(C)c1,inactive,–
O=c1n(Cl)c(=O)n(Cl)c(=O)n1Cl,inactive,–
Cc1c(COC(=O)[C@@H]2[C@H](/C=C(\Cl)C(F)(F)F)C2(C)C)cccc1-c1ccccc1,inactive,–
CCN(CC)C(=O)C(C)Oc1cccc2ccccc12 (stereo not given),inactive,–
